High-throughput results (PubChem BioAssay)
RORg inh: inhibitors of mouse ROR gamma transcriptional activity. 310,000 tested, 5.4% active. P51450. Potency, µM (highest dose often 53.6 µM), usual class: inhibitors. Drosophila S2 Gal4-RORgamma UAS-luciferase reporter, 20 h. AID 2551; note: nearly all actives have a fitted effect of over 60% in size
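Read-out: Photinus luciferase luminescence; inhibitors lower reporter signal. Insect Schneider cells with Gal4-ROR gamma fusion under metallothionein promoter, UAS reporter; 700 uM final copper sulfate induction, 20 hr, ambient temperature.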
TrxR1 substrate: rat thioredoxin reductase 1 substrate activity | O89049 | purified TrxR1 substrate turnover, NADPH consumption readout | Potency, µM (titrated, usually from 114 µM) | 390,000 tested, 0.01% active | AID 588456; note: nearly all actives have a fitted effect of over 50% in size
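Rat TrxR1, dispensed at 90 nM, was prereduced with 400 uM NADPH (final) for 5 min at ~22 deg C, then incubated with compound 15 min before 400 uM selenite. A first-read NADPH fluorescence drop versus no-compound background flagged substrates.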
Gal4-VP16 FLuc: inhibits Gal4-VP16 luciferase reporter, ROR gamma counter-screen. 310,000 tested, 3.5% active. Potency, µM (highest dose often 53.6 µM), actives largely listed as inhibitors. Drosophila S2 Gal4-VP16 UAS-luciferase, luminescence, 20 h;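 note: Gal4-VP16 expression switched on by copper sulfate through the metallothionein promoter; nearly all actives have a fitted effect of over 50% in size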
GALK inh: blocks human galactokinase activity. 270,000 tested, 0.007% active. Purified GALK, Kinase-Glo residual ATP luminescence. Potency, µM (highest dose often 57.5 µM), actives largely listed as inhibitors. P51570
Target sequence (P51570 whole entry, looked up): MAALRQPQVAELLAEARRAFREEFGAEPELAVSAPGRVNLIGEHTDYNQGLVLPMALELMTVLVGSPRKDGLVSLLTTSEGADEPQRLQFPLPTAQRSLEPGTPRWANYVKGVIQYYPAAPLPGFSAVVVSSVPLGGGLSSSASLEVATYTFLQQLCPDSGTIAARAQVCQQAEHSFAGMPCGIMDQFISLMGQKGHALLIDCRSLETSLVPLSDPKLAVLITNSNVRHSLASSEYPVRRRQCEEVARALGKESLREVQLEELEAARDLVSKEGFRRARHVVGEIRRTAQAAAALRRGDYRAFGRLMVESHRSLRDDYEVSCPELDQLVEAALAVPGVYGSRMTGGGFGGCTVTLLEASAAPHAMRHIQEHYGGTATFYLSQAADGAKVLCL
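ATP-depletion format; final 35 uM ATP, 100 uM D-galactose, 5 nM enzyme; pH 8.0 HEPES/Mg2+ buffer; 60 min RT; luminescence read 10 min after detection reagent.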
TrxR1 inh: inhibitors of rat thioredoxin reductase 1; O89049; recombinant rTrxR1, NADPH fluorescence consumption, selenite substrate; Potency, µM (doses to about 114 µM), usual class: inhibitors; 390,000 tested, 1% active; note: nearly all actives have a fitted effect of over 65% in size
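Rat TrxR1 (90 nM in the dispensed reagent) was pre-reduced with 400 uM NADPH for 5 min at room temperature, then incubated with compound for 15 min. After 400 uM selenite was added, NADPH fluorescence (Ex 340/Em 450 nm) was followed for 8 min.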
Coupling enz: counter-screen for Giardia aldolase inhibitors: coupling enzyme system | coupling enzyme system counterscreen, AmpLite Red fluorescence | 290,000 tested, 0.67% active | activity change, negative = inhibition, % at 58.2 µM, hits read low; in the data active = activity change below about -30%
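Compounds tested against the coupling enzymes alone at 57.5 uM final; readout was AmpLite Red fluorescence (525/598 nm) after 20 min at RT.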
Large screens that a line does not name were inactive. In the library only some 5.9% were active in any assay of this set; here they are far more common. Unless noted, calls come from the whole dose curve; as a rule, active = well fitted curve in the direction sought with a large enough effect; inconclusive = small, poorly fitted or top-dose-only effect, or another doubt; inactive = no such curve, though single readings can be large; an effect the other way counts as inactive or inconclusive.

c1ccc(CN2c3ccccc3-c3nc4ccccc4n3C2c2ccccn2)cc1 (stereo not drawn)	RORg inh 16µM (no result: Coupling enz)
CC(C)(C)c1ccc(OCC(=O)N/N=C/c2cc(Br)ccc2OC(=O)c2ccco2)cc1	RORg inh 0.25µM, Gal4-VP16 FLuc 1.3µM (no result: Coupling enz)
CN(C(=S)Nc1ccc(F)cc1)C1(c2ccccc2Cl)CCCCC1=O (stereo not drawn)	RORg inh 8.9µM
NC(=S)N/N=C1/CCSc2ccc3ccccc3c21	RORg inh 0.63µM, Gal4-VP16 FLuc 3.2µM
Cc1cccc(N(C)C(=O)C2CCC(CNS(=O)(=O)c3cccc4nsnc34)CC2)c1 (stereo not drawn)	none (no result: RORg inh, Gal4-VP16 FLuc, GALK inh, Coupling enz)
COCCn1c(=N)c(C(=O)NCc2ccco2)cc2c(=O)n3cc(C)ccc3nc21	TrxR1 inh inconclusive
CCOC(=O)N/N=C/c1cn(Cc2ccc(Cl)cc2)c2ccccc12	Gal4-VP16 FLuc inconclusive
CCOC(=O)c1c(C)oc2c1c1c(c3ccccc32)OCN(CCCC(=O)O)C1	TrxR1 inh 3.5µM
COc1ccc(CNc2nc3ccc(C)cc3s2)c(OC)c1OC	RORg inh inconclusive, Gal4-VP16 FLuc inconclusive
CCOc1ccc(N(C(=O)c2ccccc2Cl)C2=NC(C)(C)CS2)cc1	RORg inh 3.2µM
CC1(C)CC2CC(C)(CN2C(=O)C23CCC(C)(C(=O)C2)C3(C)C)C1 (stereo not drawn)	none
Cc1ccc(C)c(C(=O)Nc2cc(C)nn2-c2nc(C)cc(C)n2)c1	RORg inh 0.5µM, Gal4-VP16 FLuc inconclusive
O=C(O)CCCn1cc(NC(=O)COc2cc(F)ccc2[N+](=O)[O-])cn1	Gal4-VP16 FLuc 0.5µM
O=C(O)CSc1cc(C(=O)c2cc(F)ccc2O)cn2c(=O)c3c(-c4ccccc4)csc3nc12	RORg inh 35µM (no result: GALK inh)
O=C(Nc1ccc(Cl)cc1F)C1CCCN(C2=NS(=O)(=O)c3ccccc32)C1 (stereo not drawn)	none (no result: RORg inh, Gal4-VP16 FLuc, GALK inh, Coupling enz)
CCN(CCO)C1CC(=O)N(c2ccccc2C)C1=O (stereo not drawn)	RORg inh 4µM, Gal4-VP16 FLuc 3.5µM, TrxR1 inh 50µM
CCN(CC)C(=O)c1cccc(NC(=O)c2cc(-c3ccccn3)nc3ccccc23)c1	none (no result: RORg inh, Gal4-VP16 FLuc, GALK inh, Coupling enz)
CCOC(=O)c1c(C)oc2c1c(C(c1cccnc1)N1CCN(C)CC1)c(O)c1ccccc12 (stereo not drawn)	none (no result: TrxR1 substrate, TrxR1 inh)
CCCN1CCN(C(=O)c2oc3ccccc3c2NC(=O)COc2ccc(OC)cc2)CC1	TrxR1 inh 22.4µM
O=C(CCN1CCN(c2ccc([N+](=O)[O-])cc2)CC1)c1ccc(Cl)cc1	RORg inh inconclusive, Gal4-VP16 FLuc inconclusive, TrxR1 inh 7.1µM (no result: GALK inh)
COc1ccc(-c2noc(C3CCCN(C(=O)c4ccc(C)cc4)C3)n2)cc1 (stereo not drawn)	none
COc1ccc(C(=O)NC(=S)Nc2cccnc2)cc1[N+](=O)[O-]	RORg inh inconclusive, TrxR1 inh 10µM
CNC(=S)N1N=C(c2ccc(C)cc2)CC1c1ccc(Cl)cc1 (stereo not drawn)	RORg inh 12.6µM
Cc1ccc(NC(=O)c2nc[nH]c2C(=O)N2CCN(c3ccccc3)CC2)cc1	RORg inh 4.5µM, Gal4-VP16 FLuc 13µM
CN(Cc1ccccc1)S(=O)(=O)c1ccc(NC(=S)NC(=O)C2CCCCC2)cc1	RORg inh 8.9µM, Gal4-VP16 FLuc 7.9µM
Cc1ccc(Cl)cc1N1CCN(C(=O)c2ccc(NC3=NC4CS(=O)(=O)CC4S3)cc2)CC1 (stereo not drawn)	none (no result: Coupling enz)
O=C(Nc1nccs1)c1cc2c(s1)CCCCC2	Gal4-VP16 FLuc 7.94µM
S=c1[nH]cnc2sc(Nc3ccccc3)nc12	RORg inh 1µM, Gal4-VP16 FLuc 2.5µM, TrxR1 inh inconclusive
c1ccc(CC2CCN(C3=Nc4cccc5cccc3c45)CC2)cc1	RORg inh inconclusive, Gal4-VP16 FLuc 7.1µM
CC(=O)Nc1ccc(S(=O)(=O)N2CCC(C(=O)NCCc3ccc(Cl)cc3)CC2)cc1	none
CCN(C(=O)COC(=O)/C=C/c1ccco1)C1CCCCC1	TrxR1 inh 35µM (no result: RORg inh, Gal4-VP16 FLuc, GALK inh, Coupling enz)
CCC(=O)Nc1cccc2cccnc12	none
NC(N)=Nc1nc2cc([N+](=O)[O-])ccc2o1	none
Cc1noc(C)c1CSCC(=O)N1CCN(c2ccc(F)cc2)CC1	RORg inh inconclusive, Gal4-VP16 FLuc inconclusive, TrxR1 inh inconclusive
Cc1[nH]n(C(N)=S)c(=O)c1N=Nc1cc(C(F)(F)F)ccc1Cl	RORg inh 0.562µM, Gal4-VP16 FLuc inconclusive
Cn1c(N)c(C(=O)c2ccc(Cl)c(S(=O)(=O)N3CCCCCC3)c2)c(=O)n(C)c1=O	none (no result: RORg inh, Gal4-VP16 FLuc, GALK inh, Coupling enz)
O=C(NC(=S)NN1CCCCC1c1cccnc1)c1ccc(Br)cc1 (stereo not drawn)	RORg inh 1.1µM, Gal4-VP16 FLuc 1.4µM
COc1cc(CN2C(=S)NC(C)(C)CC2(C)O)cc(OC)c1 (stereo not drawn)	RORg inh 3.5µM, Gal4-VP16 FLuc 11µM
Cc1ccc(OCC(=O)N2N=C(c3ccncc3)CC2(O)C(F)(F)F)cc1C (stereo not drawn)	RORg inh 4µM
O=C(CC12CC3CC(CC(C3)C1)C2)N/N=C\c1ccc[nH]1	RORg inh 7.9µM, Gal4-VP16 FLuc 16µM
Nc1ccc2sc(N)nc2c1	none (no result: RORg inh, Gal4-VP16 FLuc, GALK inh, Coupling enz)
COc1ccc(NC(=O)c2nc[nH]c2C(=O)N2CCN(C(=O)OC(C)(C)C)CC2)cc1	RORg inh inconclusive, Gal4-VP16 FLuc inconclusive
O=C(NC(=S)N1CCN(C/C=C/c2ccccc2)CC1)c1ccc(Cl)nc1	RORg inh 0.112µM, Gal4-VP16 FLuc 0.316µM
C=C1CCN([C@@H](Cc2ccccc2)C(=O)NC2CCN(Cc3ccccc3)CC2)S(=O)(=O)c2ccccc21	none (no result: RORg inh, Gal4-VP16 FLuc, GALK inh, Coupling enz)
Cc1ccccc1NC(=O)NC(C)(C)CC(C)(C)C	none
CCCCn1c(N)c(N(CC(C)C)C(=O)c2oc3ccc(OC)cc3c2C)c(=O)[nH]c1=O	none (no result: RORg inh, Gal4-VP16 FLuc, GALK inh, Coupling enz)
COc1cccc(N2CCN(C(=S)NCCc3ccccc3)CC2)c1	RORg inh 25.1µM, Gal4-VP16 FLuc inconclusive
COc1cc(C2CC(=O)Oc3cc(C)c(Br)c(C)c32)cc(OC)c1OC (stereo not drawn)	RORg inh inconclusive, Gal4-VP16 FLuc 5.6µM (no result: GALK inh)
COc1c(Br)cc(Br)cc1/C=N/NC(=O)c1cccnc1	RORg inh inconclusive, Gal4-VP16 FLuc inconclusive
Cc1cccc(C)c1NC(=S)N1CCOCC1	none
Cc1cccc2cc3c(nc12)SC(=NCC1CCCO1)N(Cc1ccco1)C3 (stereo not drawn)	RORg inh 2.8µM, Gal4-VP16 FLuc 3.2µM, TrxR1 inh 3.5µM
Cc1cc(C)nc(-n2nc(C)cc2NC(=O)CNC(C)c2ccccc2)n1 (stereo not drawn)	RORg inh 1.6µM
CN1CC=C2C(C#N)=C(N)C(C#N)(C#N)C(c3ccsc3)C2C1 (stereo not drawn)	none
CCNC(=S)N1CCN(Cc2ccc3c(c2)OCO3)CC1	none
Cc1cc(-n2c(C)cc(C(=O)CN3C(=O)C(=O)N(C)C3=O)c2C)no1	none (no result: RORg inh, Gal4-VP16 FLuc, GALK inh, Coupling enz)
CCCCCCc1ccc(N2C[C@H](C)[C@@H](CC(=O)NCc3ccccc3)C2=O)cc1	none (no result: GALK inh)
